The values below come from PubChem BioAssay (NCATS).

The first assay in a line: qHTS profiling of the MIPE4 collection as inhibitors of Plasmodium falciparum (DD2) proliferation (Rep 2) (AID 743346). The following applies: P. falciparum Dd2 in erythrocytes, SYBR Green DNA, 72 h; at 28.5 µM unless noted. The essentials:
(§1)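 Erythrocytes infected with P. falciparum (0.3% parasitemia, 2.5% hematocrit) incubated with compounds 72 h at 37 C, 5% CO2. Lysis with saponin/Triton buffer containing SYBR Green I, overnight at room temperature in the dark; DNA fluorescence (485/535 nm) normalised to 0.29 uM artemisinin and DMSO.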
On the technique in general: qHTS replaces the single test concentration by a dilution series.
`NC(=O)Nc1sc(-c2ccc(F)cc2)cc1C(N)=O`: the parasite growth, % of control (lower = inhibition) amounted to 9.96%. Still for that read-out and setting: then `C=C1CCC2[C@](C)(CO)C(O)CC[C@]2(C)C1CC=C1C(=O)OCC1O` (stereo not given in full), with 92.9% [at 57.5 µM]; and `CC[C@H]1OC(=O)[C@H](C)[C@@H](O[C@H]2C[C@@](C)(OC)[C@@H](O)[C@H](C)O2)[C@H](C)[C@@H](O[C@@H]2O[C@H](C)C[C@H](N(C)C)[C@@H]2O)[C@](C)(OC)C[C@@H](C)C(=O)[C@H](C)[C@@H](O)[C@]1(C)O`, with 66.9%. The same measure, in the same setting: then `Cc1ccc2nc(NCCN)c3ncc(C)n3c2c1`, with 33.4%; and `CCc1cc(C(C)=NOCc2ccc(C3CCCCC3)c(C(F)(F)F)c2)ccc1CN1CC(C(=O)O)C1`, with 41.3%; and `COc1cc(C(=O)NC2CCN(C)CC2)ccc1Nc1ncc2c(n1)N(C1CCCC1)CCC(=O)N2C(C)C`, with 15.5%. Still for that read-out and setting: then `CC(C=CC=C(C)C=CC1=C(C)CCCC1(C)C)=CC=CC=C(C)C=CC=C(C)C=CC1=C(C)CCCC1(C)C`, with 28.1%; and `CCOC(=O)N1CCN([N+]([O-])=NOc2ccc([N+](=O)[O-])cc2C#N)CC1`, with 17.1%; and `C[C@H]1[C@@H](OC(=O)CCC(=O)O)O[C@@H]2O[C@@]3(C)CC[C@@H]4[C@H](C)CC[C@@H]1[C@@]24OO3`, with 10.6%. Turning to `C[C@]12CCC(=O)C=C1[C@@H]1CC1[C@H]1[C@H]3[C@@H]4C[C@H]4[C@@]4(CCC(=O)O4)[C@@]3(C)CC[C@H]12` (stereo not given in full), the parasite growth, % of control (lower = inhibition) was determined as 41.4%. On the same count and under the same terms, the value for `COc1ccc(CCC(=O)c2c(O)cc(O[C@@H]3O[C@H](CO)[C@@H](O)[C@H](O)[C@@H]3O[C@@H]3O[C@@H](C)[C@H](O)[C@@H](O)[C@@H]3O)cc2O)cc1O` was 41.2%. On the same count and under the same terms, then `C[C@H](NCc1ccc(OCc2cccc(F)c2)cc1)C(N)=O`, with 12.8%; and `CC(=O)[C@]1(O)Cc2c(O)c3c(c(O)c2[C@@H](O[C@H]2C[C@H](N)[C@@H](O)[C@H](C)O2)C1)C(=O)c1ccccc1C3=O`, with 49%; and `CC(C)(O)CC[C@@H](O)[C@](C)(O)[C@H]1CC[C@@]2(O)C3=CC(=O)[C@@H]4C[C@@H](O)[C@@H](O)C[C@]4(C)[C@@H]3CC[C@]12C`, with 122%.

Consider `C[C@@H](NCc1cc2ccccc2[nH]1)c1cccc2ccccc12`, for which the parasite growth, % of control (lower = inhibition) was 71.9%.

With `CC(C=CC1=C(C)CCCC1(C)C)=CC=CC(C)=CC(=O)Nc1ccc(O)cc1`, the parasite growth, % of control (lower = inhibition) is 18.5% [at 57.5 µM].

As to `CC(C)C[C@H](NC(=O)CNC(=O)c1cc(Cl)ccc1Cl)B1OC(=O)CC(CC(=O)O)(C(=O)O)O1` (stereo not given in full), the parasite growth, % of control (lower = inhibition) stood at 7.43%. Regarding `Cc1cn([C@@H]2O[C@H](CO)[C@@H](O)[C@H]2F)c(=O)[nH]c1=O`, the parasite growth, % of control (lower = inhibition) is 78.6%. Same read-out and setting: then `c1cncc(CN2CCC(n3ncc4c(N5CCOCC5)nc(-c5ccc6[nH]ccc6c5)nc43)CC2)c1`, with 18.3%; and `O=C(c1ccc(F)cc1)N1CCC[C@H](c2nc(-c3ccc(F)cc3)no2)C1`, with 70.9%. For `CCCCCCCCCCCCc1ccc(S(=O)(=O)Nc2nncs2)cc1`, the parasite growth, % of control (lower = inhibition) came out at 80.6%. Same read-out and setting: the value for `COc1ccc(C(C)=O)c(O)c1` was 131%; that for `O=C(C=Cc1ccc(CN(CCO)CCc2c[nH]c3ccccc23)cc1)NO` was 8.38%. On the same count and under the same terms, then `COc1cc(C)c(C=CC(C)=CC=CC(C)=CC(=O)O)c(C)c1C`, with 85.9%; and `C[C@H](O)[C@@H]1C(=O)N2C(C(=O)O)=C(S[C@@H]3CN[C@H](CNS(N)(=O)=O)C3)[C@@H](C)[C@@H]12`, with 82.6%; and `C#C[C@]1(O)CC[C@@H]2[C@@H]3CCC4=CC(=O)CC[C@@H]4[C@H]3CC[C@@]21CC`, with 51.5%.

A short description of a further assay: qHTS profiling of the MIPE4 collection as inhibitors of Plasmodium falciparum (HB3) proliferation (AID 743347).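 Note: plate controls were DMSO vehicle wells for no effect and artemisinin wells for full effect.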 The following applies: P. falciparum HB3 in erythrocytes, SYBR Green DNA, 72 h; at 28.5 µM unless noted. A digest of the protocol:
as §1
`O=C(O)CCCCCC(=O)NN=C1CCCC1` returned a growth, % of control of 101%.

Compound `CC(C)(C)[N+]([O-])=Cc1ccc(S(=O)(=O)O)cc1S(=O)(=O)O` returned a growth, % of control of 63%. Same read-out and setting: the value for `C[C@@]12C[C@@]3(O)O[C@@H](O1)[C@]1(COC(=O)c4ccccc4)[C@@H]3C[C@@]12O[C@@H]1O[C@H](CO)[C@@H](O)[C@H](O)[C@@H]1O` was 109%; that for `Cc1cncc2cccc(S(=O)(=O)N3CCCN(C(=O)CN)C[C@@H]3C)c12` was 101%. The same measure, in the same setting: the value for `O=C(O)C=Cc1ccc(Cn2ccnc2)cc1` was 95.1%; that for `O=C(CN1C(=O)C2(CCCC2)NC[C@H]1c1cc(F)cc(F)c1)Nc1ccc2c(c1)C[C@@]1(C2)C(=O)Nc2ncccc21` was 40.3%.

In turn, `CCN1CCN(C(=O)N[C@H](C(=O)N[C@@H]2C(=O)N3C(C(=O)O)=C(CSc4nnnn4C)CS[C@@H]23)c2ccc(O)cc2)C(=O)C1=O` gave a growth, % of control of 90.1% [at 9.64 µM].

`Cc1ccc(-n2[nH]c(C)c(N=Nc3cccc(-c4cccc(C(=O)O)c4)c3O)c2=O)cc1C`: the growth, % of control was determined as 72.9%.

As for `NC(=NCCCCCCN=C(N)N=C(N)Nc1ccc(Cl)cc1)N=C(N)Nc1ccc(Cl)cc1`, the growth, % of control turned out to be 6.76%.

Consider `C=C(C)[C@@H]1CC[C@]2(C)CC[C@]3(C)[C@H](CC[C@@H]4[C@@]5(C)CC[C@H](O)C(C)(C)[C@H]5CC[C@]43C)[C@@H]12`, for which the growth, % of control was 37.4%. As for `O=C1NC(O)CCN1[C@@H]1O[C@H](CO)[C@H](O)[C@H]1O` (stereo not given in full), the growth, % of control was determined as 59.2%. Still for that read-out and setting: then `NS(=O)(=O)OC[C@@H]1C[C@@H](n2ccc3c(N[C@H]4CCc5ccccc54)ncnc32)C[C@H]1O`, with 51%; and `Cc1cc(-c2nnc3n2CCCCC3)c(C)n1-c1ccccc1`, with 16.4%. Still for that read-out and setting: then `NC(=O)Nc1sc(-c2ccc(F)cc2)cc1C(N)=O`, with 3.76%; and `C=C1CCC2[C@](C)(CO)C(O)CC[C@]2(C)C1CC=C1C(=O)OCC1O` (stereo not given in full), with 46.9% [at 57.5 µM]. Compound `CC[C@H]1OC(=O)[C@H](C)[C@@H](O[C@H]2C[C@@](C)(OC)[C@@H](O)[C@H](C)O2)[C@H](C)[C@@H](O[C@@H]2O[C@H](C)C[C@H](N(C)C)[C@@H]2O)[C@](C)(OC)C[C@@H](C)C(=O)[C@H](C)[C@@H](O)[C@]1(C)O` yielded a growth, % of control of 51.5%. Still for that read-out and setting: the value for `Cc1ccc2nc(NCCN)c3ncc(C)n3c2c1` was 81.1%; that for `CCc1cc(C(C)=NOCc2ccc(C3CCCCC3)c(C(F)(F)F)c2)ccc1CN1CC(C(=O)O)C1` was 11.3%; that for `COc1cc(C(=O)NC2CCN(C)CC2)ccc1Nc1ncc2c(n1)N(C1CCCC1)CCC(=O)N2C(C)C` was 6.9%. `CC(C=CC=C(C)C=CC1=C(C)CCCC1(C)C)=CC=CC=C(C)C=CC=C(C)C=CC1=C(C)CCCC1(C)C` came in with a growth, % of control of 7.95%.

Turning to `CCOC(=O)N1CCN([N+]([O-])=NOc2ccc([N+](=O)[O-])cc2C#N)CC1`, the growth, % of control was determined as 19.1%.

Turning to `C[C@H]1[C@@H](OC(=O)CCC(=O)O)O[C@@H]2O[C@@]3(C)CC[C@@H]4[C@H](C)CC[C@@H]1[C@@]24OO3`, the growth, % of control is 8.92%. Compound `C[C@]12CCC(=O)C=C1[C@@H]1CC1[C@H]1[C@H]3[C@@H]4C[C@H]4[C@@]4(CCC(=O)O4)[C@@]3(C)CC[C@H]12` (stereo not given in full) returned a growth, % of control of 71.4%. The compound `COc1ccc(CCC(=O)c2c(O)cc(O[C@@H]3O[C@H](CO)[C@@H](O)[C@H](O)[C@@H]3O[C@@H]3O[C@@H](C)[C@H](O)[C@@H](O)[C@@H]3O)cc2O)cc1O` had a growth, % of control of 6.55%. `C[C@H](NCc1ccc(OCc2cccc(F)c2)cc1)C(N)=O` had a growth, % of control of 3.17%.

In turn, `CC(=O)[C@]1(O)Cc2c(O)c3c(c(O)c2[C@@H](O[C@H]2C[C@H](N)[C@@H](O)[C@H](C)O2)C1)C(=O)c1ccccc1C3=O` had a growth, % of control of 11.5%. On the same count and under the same terms, then `CC(C)(O)CC[C@@H](O)[C@](C)(O)[C@H]1CC[C@@]2(O)C3=CC(=O)[C@@H]4C[C@@H](O)[C@@H](O)C[C@]4(C)[C@@H]3CC[C@]12C`, with 674%; and `C[C@@H](NCc1cc2ccccc2[nH]1)c1cccc2ccccc12`, with 36.4%; and `CC(C=CC1=C(C)CCCC1(C)C)=CC=CC(C)=CC(=O)Nc1ccc(O)cc1`, with 7.5% [at 57.5 µM]. The same measure, in the same setting: the value for `CC(C)C[C@H](NC(=O)CNC(=O)c1cc(Cl)ccc1Cl)B1OC(=O)CC(CC(=O)O)(C(=O)O)O1` (stereo not given in full) was 8.02%. On the same count and under the same terms, then `Cc1cn([C@@H]2O[C@H](CO)[C@@H](O)[C@H]2F)c(=O)[nH]c1=O`, with 323%; and `c1cncc(CN2CCC(n3ncc4c(N5CCOCC5)nc(-c5ccc6[nH]ccc6c5)nc43)CC2)c1`, with 8.55%; and `O=C(c1ccc(F)cc1)N1CCC[C@H](c2nc(-c3ccc(F)cc3)no2)C1`, with 82.2%. The compound `CCCCCCCCCCCCc1ccc(S(=O)(=O)Nc2nncs2)cc1` showed a growth, % of control of 117%. The same measure, in the same setting: the value for `COc1ccc(C(C)=O)c(O)c1` was 95.8%.

Take `O=C(C=Cc1ccc(CN(CCO)CCc2c[nH]c3ccccc23)cc1)NO`: the growth, % of control turned out to be 2.54%. Turning to `COc1cc(C)c(C=CC(C)=CC=CC(C)=CC(=O)O)c(C)c1C`, the growth, % of control was 83.1%.

Regarding `C[C@H](O)[C@@H]1C(=O)N2C(C(=O)O)=C(S[C@@H]3CN[C@H](CNS(N)(=O)=O)C3)[C@@H](C)[C@@H]12`, the growth, % of control was determined as 87.8%. In turn, `C#C[C@]1(O)CC[C@@H]2[C@@H]3CCC4=CC(=O)CC[C@@H]4[C@H]3CC[C@@]21CC` registered a growth, % of control of 61.1%.
